The list is not random: actives were taken first. Their share in the collection is about 10%.
NPR1 antag: human Npr1 receptor antagonism | P16066 | 76,000 tested, 1.6% active | Potency, µM (titrated, usually from 46.3 µM), without a hit: at the top dose activity change, negative = inhibition, usual class: inhibitors | HEK293 hNpr1 GloSensor cGMP, ANP-stimulated luminescence; calls by dose curve; note: nearly all actives have a fitted effect of over 60% in size
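HEK293 cells stably expressing human Npr1 and cGMP GloSensor pGS-40F, loaded 2 h with 2% GloSensor reagent, given compound 30 min at room temperature. Luminescence read before and 20 min after 0.1 nM hNppA.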
GPT2 inhibitor: inhibitors of human GPT2 alanine aminotransferase; Q8TD30; Recombinant GPT2, coupled pyruvate oxidase/HRP Amplex Red fluorescence; Potency, µM (series often up to 57.7 µM), for the others: top-dose activity change, negative = inhibition, most hits filed as inhibitors; 100,000 tested, 0.25% active; AID 1671188; note: nearly all actives have a fitted effect of over 60% in size
Target sequence (Q8TD30 whole entry, looked up): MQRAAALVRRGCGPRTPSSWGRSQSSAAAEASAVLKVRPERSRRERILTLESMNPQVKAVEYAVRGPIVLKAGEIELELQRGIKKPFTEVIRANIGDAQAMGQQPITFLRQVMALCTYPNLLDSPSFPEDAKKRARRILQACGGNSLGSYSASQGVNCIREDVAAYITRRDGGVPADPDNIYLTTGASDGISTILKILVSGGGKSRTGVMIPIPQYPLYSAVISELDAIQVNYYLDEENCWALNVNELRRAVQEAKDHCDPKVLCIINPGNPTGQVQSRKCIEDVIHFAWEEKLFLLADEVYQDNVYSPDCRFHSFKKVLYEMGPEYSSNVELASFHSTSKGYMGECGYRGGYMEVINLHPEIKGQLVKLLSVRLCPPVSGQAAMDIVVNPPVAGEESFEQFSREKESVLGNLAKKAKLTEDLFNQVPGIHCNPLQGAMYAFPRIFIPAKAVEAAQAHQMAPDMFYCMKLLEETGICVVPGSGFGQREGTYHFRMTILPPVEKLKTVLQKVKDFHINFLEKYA
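Inhibition is scored from Amplex Red fluorescence generated when pyruvate oxidase and HRP act on pyruvate released by GPT2. Reactions contain 10ng/uL enzyme, 250uM a-KG and 2mM L-alanine and run 30 min at room temperature.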
HEK cytotox: HEK 293 cell cytotoxicity. HEK 293 viability, ATP luminescence (CellTiter-Glo), 48-72 h. Potency, µM (titrated, usually from 115 µM), for the others: at the top dose activity change, negative = cytotoxicity, hits mostly inhibitors. 94,000 tested, 6.6% active; note: nearly all actives have a fitted effect of over 60% in size
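250 HEK 293 cells/well; compound by pintool; incubated 48 or 72 hr at 37 degree Celsius; CellTiter-Glo added, 10 min RT, luminescence imaged.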
FLuc inh: Photinus pyralis luciferase inhibition; purified P. pyralis luciferase, luminescence, biochemical; Potency, µM (doses to about 115 µM), most hits filed as inhibitors; P08659; 76,000 tested, 2.5% active; note: nearly all actives have a fitted effect of over 65% in size
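Purified 10nM P. pyralis luciferase with 10uM D-luciferin and 10uM ATP in 50mM Tris acetate pH 7.5, 10mM Mg acetate, 0.01% Tween-20, 0.05% BSA. qHTS titration; luminescence read by CCD imager.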
3T3 cytotox: NIH 3T3 cell cytotoxicity. NIH 3T3 viability, CellTiter-Glo ATP luminescence, 48-72 h. Potency, µM (doses to about 96.7 µM), without a hit: top-dose activity change, negative = cytotoxicity, actives largely listed as inhibitors. 94,000 tested, 4.3% active. AID 1345082; note: nearly all actives have a fitted effect of over 55% in size
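NIH 3T3 cells at 400 cells/well received 23 nL of compound by pintool and were incubated 48 or 72 h at 37 °C. Viability was read as ATP-coupled CellTiter-Glo luminescence.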
* = called active by the depositor; ! = a repeat was not active; [ ] = another dose, or the depositor's remark. Unless noted, calls come from the whole dose curve; as a rule, active = well fitted curve in the direction sought with a large enough effect; inconclusive = small, poorly fitted or top-dose-only effect, or another doubt; inactive = no such curve, though single readings can be large; an effect the other way counts as inactive or inconclusive. % is set by controls: 0 for no effect and ±100 for the full control effect; potency is the fitted concentration of half-maximal effect.

How did CCN1c2cc(C(=O)NCc3cccc(C)c3)ccc2C(=O)N2CCCCCC21 (stereo unspecified) do in these assays?
NPR1 antag: -1%; GPT2 inhibitor: inactive; HEK cytotox: inconclusive; FLuc inh: inactive; 3T3 cytotox: inconclusive

How did CCN1c2cc(C(=O)NCc3cccc(Br)c3)ccc2C(=O)N2CCCCC21 (stereo unspecified) do in these assays?
NPR1 antag: 0%; GPT2 inhibitor: inactive; HEK cytotox: 32µM*; FLuc inh: inactive; 3T3 cytotox: inconclusive

How did CC(c1ccc(-c2ccc(N(C)C)nn2)cc1)N(C)C (stereo unspecified) do in these assays?
NPR1 antag: inconclusive; GPT2 inhibitor: -5%; HEK cytotox: 3%; FLuc inh: 16µM*; 3T3 cytotox: -11%

Results for COc1ccc(OC)c(NC(=O)Nc2cccc(-c3ccc(N4CCCCC4)nn3)c2)c1 ?
NPR1 antag: 13µM*; GPT2 inhibitor: inactive; HEK cytotox: inconclusive; FLuc inh: 0.25µM*; 3T3 cytotox: -22%

What do the screens show for `Cc1ccc(-n2nc(C)c([C@H]3C=C[C@@H](OC(=O)N[C@H](C)c4ccccc4)C3)c2C)cc1Cl`?
NPR1 antag: -19%; GPT2 inhibitor: 2%; HEK cytotox: inconclusive; FLuc inh: inactive; 3T3 cytotox: inconclusive

What do the screens show for `COCCCNC(=O)C(NC(=O)c1ccc(OC)cc1)C1CCN(C(=O)c2cccc(OC)c2)CC1` (stereo unspecified)?
NPR1 antag: -8%; GPT2 inhibitor: -28%; HEK cytotox: -18%; FLuc inh: inactive; 3T3 cytotox: -4%

How did CN(C)C(=O)C1CCc2nnc(-c3ccc(F)cc3)n21 (stereo unspecified) do in these assays?
GPT2 inhibitor: inactive; HEK cytotox: 4%[172 µM]; 3T3 cytotox: 0%[138 µM]

How did CCN1c2cc(C(=O)Nc3ccc(N4CCOCC4)cc3)ccc2C(=O)N2CCCCC21 (stereo unspecified) do in these assays?
NPR1 antag: 0%; GPT2 inhibitor: inactive; HEK cytotox: inconclusive; FLuc inh: inactive; 3T3 cytotox: 20µM*

How did Cn1cccc1C(=O)N1CCC2(CC1)C(=O)NCN2Cc1ccc(Cl)cc1 do in these assays?
NPR1 antag: inconclusive; GPT2 inhibitor: inactive; HEK cytotox: inconclusive; FLuc inh: inactive; 3T3 cytotox: inconclusive

What do the screens show for `COc1ccccc1C(=O)N1CCCn2nc(C)c(-c3cccnc3N3CCOCC3)c21`?
NPR1 antag: 5%[70.6 µM]; GPT2 inhibitor: -2%[88.5 µM]; HEK cytotox: inactive; FLuc inh: inactive; 3T3 cytotox: inconclusive

What do the screens show for `CN1c2cc(C(=O)Nc3ccc(F)c(Cl)c3)ccc2C(=O)N2CCCCC21` (stereo unspecified)?
NPR1 antag: 0%; GPT2 inhibitor: inactive; HEK cytotox: inconclusive; FLuc inh: inactive; 3T3 cytotox: inconclusive

How did COc1ccc(NC(=O)C2CN(S(=O)(=O)C3CC3)CC23CCCCC3)cc1F (stereo unspecified) do in these assays?
NPR1 antag: -1%; GPT2 inhibitor: inactive; HEK cytotox: inconclusive; FLuc inh: inactive; 3T3 cytotox: inconclusive

How did COc1ccccc1Nc1ccnc(N2CCCC(C(=O)NCc3ccc(F)c(F)c3)C2)n1 (stereo unspecified) do in these assays?
GPT2 inhibitor: 1%; HEK cytotox: inconclusive; 3T3 cytotox: 13µM*

What do the screens show for `CC(C)C(=O)Nc1ncc(-c2cc(C(F)F)nn2-c2c(Cl)cccc2Cl)s1`?
GPT2 inhibitor: 10µM*!

What do the screens show for `Cc1ccc(NC(=O)Cn2ccn3nc4c(c3c2=O)CCCCC4)cc1C`?
NPR1 antag: inconclusive; GPT2 inhibitor: inactive; HEK cytotox: 40µM*; FLuc inh: inactive; 3T3 cytotox: -25%

Results for CCOCCNC(=O)c1nc2cccnc2n(C2CC2)c1=O ?
GPT2 inhibitor: inactive; HEK cytotox: inactive; 3T3 cytotox: -8%[138 µM]

How did O=C(c1cccc(O)c1)N1CCCC(CCc2cccc(C(F)(F)F)c2)C1 (stereo unspecified) do in these assays?
NPR1 antag: 2%; GPT2 inhibitor: inactive; HEK cytotox: 40µM*; FLuc inh: inactive; 3T3 cytotox: inconclusive

What do the screens show for `CC(=O)c1ccc(NC(=O)N2Cc3[nH]cnc3C[C@H]2c2nc(-c3ccc(F)cc3)no2)cc1`?
NPR1 antag: -3%; GPT2 inhibitor: 4%; HEK cytotox: -1%; FLuc inh: inconclusive; 3T3 cytotox: 89µM*

What do the screens show for `CNC(=O)c1cc(C)nc2onc(C3CCCN3C(=O)c3ccccc3Cl)c12` (stereo unspecified)?
HEK cytotox: -9%; 3T3 cytotox: -22%

Results for O=C1NC2(CCCN(Cc3ccccc3C(F)(F)F)C2)Oc2ccccc21 (stereo unspecified) ?
NPR1 antag: -7%; GPT2 inhibitor: inconclusive; HEK cytotox: 45µM*; FLuc inh: inactive; 3T3 cytotox: inconclusive

Results for COc1ccc(C(=O)N[C@@H]2C=C[C@@H](c3c(C)nn(-c4ccc(C)c(Cl)c4)c3C)C2)cc1 ?
NPR1 antag: inconclusive; GPT2 inhibitor: 5%; HEK cytotox: inconclusive; FLuc inh: 32µM*; 3T3 cytotox: inconclusive

How did CCN1c2cc(C(=O)Nc3cccc(Br)c3)ccc2C(=O)N2CCCCCC21 (stereo unspecified) do in these assays?
NPR1 antag: -4%; GPT2 inhibitor: inactive; HEK cytotox: 18µM*; FLuc inh: inactive; 3T3 cytotox: 28µM*

How did C#CCNC(=O)C1CCCN1Cc1cccc(-c2ccc(C)c(Cl)c2)c1 (stereo unspecified) do in these assays?
HEK cytotox: 40µM*; 3T3 cytotox: 40µM*

How did COc1ccc(-n2c(=O)c(C(=O)NCc3ccc(F)cc3)nc3cccnc32)cc1 do in these assays?
GPT2 inhibitor: inactive; HEK cytotox: inconclusive; 3T3 cytotox: inconclusive

Results for CCC1Oc2ccc(NC(=O)COc3ccccc3)cc2CN(Cc2ccc(OC)cc2)C1=O (stereo unspecified) ?
NPR1 antag: -7%; GPT2 inhibitor: inactive; HEK cytotox: inconclusive; FLuc inh: inactive; 3T3 cytotox: inconclusive

What do the screens show for `Cc1cc(OCC(=O)O)c(C)c2c1CC[C@@H]([C@H](C)C(=O)NCc1ccccc1)C2`?
NPR1 antag: 3%[70.6 µM]; GPT2 inhibitor: 2%[88.5 µM]; HEK cytotox: inactive; FLuc inh: inactive; 3T3 cytotox: 79µM*

Results for NC(=O)N/N=C/c1ccc([N+](=O)[O-])o1 ?
GPT2 inhibitor: 32µM*!

Results for O=C(Cc1ccccc1F)N1CCN(c2cc(-c3ccc(Cl)cc3)[nH]n2)CC1 ?
NPR1 antag: 0%; GPT2 inhibitor: inactive; HEK cytotox: -7%; FLuc inh: inactive; 3T3 cytotox: -14%

Screening results (PubChem)
